Gal4-VP16 FLuc = counter-screen for ROR gamma inhibitors: Gal4-VP16 reporter | actives 3.5% (n = 310,000) | Drosophila S2 Gal4-VP16 UAS-luciferase, luminescence, 20 h | Potency, µM (highest dose often 53.6 µM), without a hit: at the highest dose activity, negative = inhibition, actives largely listed as inhibitors | AID 2546;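 note: Gal4-VP16 expression switched on by copper sulfate through the metallothionein promoter; potency is the fitted concentration of half-maximal effect; % is set by controls: 0 for no effect and ±100 for the full control effect; nearly all actives have a fitted effect of over 50% in size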
RORg inh = ROR gamma (mouse) transcription inhibition; Drosophila S2 Gal4-RORgamma UAS-luciferase reporter, 20 h; Potency, µM (highest dose often 53.6 µM), inactives show at the highest dose activity change, negative = inhibition, most hits filed as inhibitors; actives 5.4% (n = 310,000); note: potency is the fitted concentration of half-maximal effect; % is set by controls: 0 for no effect and ±100 for the full control effect; nearly all actives have a fitted effect of over 60% in size
Target sequence (P51450 whole entry, looked up, the tested form may be a part): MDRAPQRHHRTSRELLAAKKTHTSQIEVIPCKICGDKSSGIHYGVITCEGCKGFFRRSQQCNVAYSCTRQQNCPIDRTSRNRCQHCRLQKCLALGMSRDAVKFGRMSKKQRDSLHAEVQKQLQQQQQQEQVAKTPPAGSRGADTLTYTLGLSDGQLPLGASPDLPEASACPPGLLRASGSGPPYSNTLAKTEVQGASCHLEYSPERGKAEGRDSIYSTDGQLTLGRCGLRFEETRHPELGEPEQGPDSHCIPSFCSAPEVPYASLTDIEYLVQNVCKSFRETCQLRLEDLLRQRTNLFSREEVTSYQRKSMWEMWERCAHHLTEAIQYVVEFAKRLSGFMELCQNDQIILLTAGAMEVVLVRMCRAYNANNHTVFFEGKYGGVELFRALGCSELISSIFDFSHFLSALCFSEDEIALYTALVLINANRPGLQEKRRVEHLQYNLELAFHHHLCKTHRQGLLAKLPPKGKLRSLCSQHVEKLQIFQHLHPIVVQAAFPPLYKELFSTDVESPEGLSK
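Luminescence from a UAS-regulated Photinus luciferase reporter in stably transfected Drosophila Schneider cells is measured; decreased signal marks ROR gamma inhibition. Fusion expression is induced by 700 uM copper sulfate for 20 hr.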
TRPV1 PAM = human TRPV1 potentiation. actives 0.02% (n = 320,000). AID 540277. TRPV1-expressing cells, Fluo-8 calcium influx, capsaicin EC20 potentiation. potentiation, % at 8.33 µM; in the data active = potentiation above about 80%; inconclusive = between about 30% and that limit; note: 0% is about no effect
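TRPV1-expressing cells were cultured overnight at 35.5C and loaded with Fluo-8 calcium dye for 40 to 90 min at room temperature. After a 10 s baseline, compound was added and calcium influx was read kinetically for 3 min (ex 480/em 520 nm).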
uPA generation = cell surface uPA generation inhibition; cell surface uPA generation assay, qHTS; Potency, µM (top dose mostly 38.3 µM), for the others: top-dose activity change, negative = inhibition, actives largely listed as inhibitors; actives 0.31% (n = 330,000); AID 540303; active = well fitted inhibition curve with a large enough effect; inconclusive = small, poorly fitted or top-dose-only effect; inactive = no such curve, though single readings can be large or run the other way; tested in mouse RAW 264.7 cells; note: potency is the fitted concentration of half-maximal effect; % is set by controls: 0 for no effect and ±100 for the full control effect; nearly all actives have a fitted effect of over 55% in size
TRPV1 agonist = agonists of human vanilloid receptor 1 (TRPV1); Q8NER1; TRPV1-expressing cells, Fluo-8 calcium influx, agonist mode; activation, % at 8.33 µM; actives 0.19% (n = 320,000); AID 540275; in the data active = activation above about 80%; inconclusive = between about 30% and that limit; note: 0% is about no effect
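Cells expressing TRPV1 were dye-loaded with Fluo-8 and read kinetically: 10 s baseline, 3 min after compound (agonist portion), then 2 min after EC20 capsaicin (allosteric enhancer portion). Calcium-bound dye fluorescence at 480/520 nm.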
The depositor's hits bear a star; ! = a repeat was not active; [ ] = dose if it differs, or a comment. An excerpt weighted towards active compounds, which were near 5.8% of everything screened. Unless noted, calls come from the whole dose curve; as a rule, active = well fitted curve in the direction sought with a large enough effect; inconclusive = small, poorly fitted or top-dose-only effect, or another doubt; inactive = no such curve, though single readings can be large; an effect the other way counts as inactive or inconclusive.

For CCCCc1nc2ccn(CC(=O)N(C)C)c(=O)c2n1Cc1ccc(-c2ccccc2-c2nn[nH]n2)cc1 the results were Gal4-VP16 FLuc -5.3% and RORg inh 33.5%.
CNC(=S)Nc1ccc(-c2nc3ccc(C)cc3s2)cc1 was read as Gal4-VP16 FLuc 7.08µM*, RORg inh 0.562µM*, TRPV1 PAM 14.3, uPA generation -2.0% and TRPV1 agonist -0.3.
`Cc1cccnc1NC(=S)NCCc1ccccc1` gave Gal4-VP16 FLuc 10µM*, RORg inh 2.82µM*, TRPV1 PAM -8.9, uPA generation -0.7% and TRPV1 agonist inconclusive.
`O=C(Nc1ccccc1N1CCN(c2ccc(F)cc2)CC1)C12CC3CC(CC(C3)C1)C2` gave Gal4-VP16 FLuc -10.0%, RORg inh -16.4%, TRPV1 PAM -6.0, uPA generation 1.6% and TRPV1 agonist 23.6.
Screening COc1ccc(NC(=S)NC(NC(=O)c2ccccc2Cl)C(Cl)(Cl)Cl)c([N+](=O)[O-])c1 (stereo unspecified) returned Gal4-VP16 FLuc -4.8%, RORg inh inconclusive, TRPV1 PAM 7.7, uPA generation -0.9% and TRPV1 agonist -0.3.
For Cc1cc(C)cc(-c2nnc(SCC(=O)Nc3cc(C)on3)o2)c1 the results were TRPV1 PAM -6.5, uPA generation 4.2% and TRPV1 agonist 0.8.
For COc1ccc(OC)c(NC(=O)C(C)SCc2nc3sc(C)c(C)c3c(=O)[nH]2)c1 (stereo unspecified) the results were TRPV1 PAM 7.6, uPA generation 15.3% and TRPV1 agonist 4.3.
S=C(Nc1ccc2c(c1)OCO2)N1CCN(Cc2ccco2)CC1 was read as Gal4-VP16 FLuc 11.2µM*, RORg inh 11.2µM*, TRPV1 PAM 6.0, uPA generation 4.47µM* and TRPV1 agonist 0.1.
Screening CN(C)c1ccc(C(=O)/C=C/c2ccc(Br)cc2)cc1 returned Gal4-VP16 FLuc 7.0%, RORg inh inconclusive, TRPV1 PAM 16.0, uPA generation 8.1% and TRPV1 agonist 17.5.
Screening Cc1nnsc1C(=O)NNS(=O)(=O)c1cc(C(F)(F)F)cc(C(F)(F)F)c1 returned Gal4-VP16 FLuc 19.2%, RORg inh 11.2µM*, TRPV1 PAM 2.4, uPA generation 2.0% and TRPV1 agonist 0.0.
For C=CCn1c(-c2ccc(=O)n(Cc3ccccc3)c2)n[nH]c1=S the results were Gal4-VP16 FLuc -8.8%, RORg inh -26.9%, TRPV1 PAM 4.2 and TRPV1 agonist -3.1.
`CC1(C)CC2(CCO1)C(Nc1ccccc1)=NC(=S)N2c1ccccc1` (stereo unspecified) gave Gal4-VP16 FLuc 2.8%, RORg inh 25.1% and uPA generation 2.4%.
Screening NS(=O)(=O)c1ccc(NC(=O)CSc2nc3c(cnn3-c3ccccn3)c(=O)[nH]2)cc1 returned TRPV1 PAM -0.4, uPA generation -6.4% and TRPV1 agonist -2.8.
N=c1c2c(-c3ccccc3)c(-c3ccccc3)n(Cc3ccco3)c2ncn1Cc1ccco1 was read as Gal4-VP16 FLuc 28.2µM*, RORg inh inconclusive, TRPV1 PAM -4.0, uPA generation -17.6% and TRPV1 agonist 17.4.
For CSCCC(NC(=O)c1ccc(Cl)cc1Cl)C(=O)N1CCCCCCC1 (stereo unspecified) the results were TRPV1 PAM -40.4, uPA generation -3.5% and TRPV1 agonist inconclusive.
CC(C)COc1cccc(-c2cc(C(=O)Nc3ccon3)c3ccccc3n2)c1 was read as Gal4-VP16 FLuc 28.2µM*, RORg inh inconclusive, TRPV1 PAM 1.8, uPA generation 2.8% and TRPV1 agonist -0.2.
For COc1ccc(OCC(=O)NNC(=S)NC(=O)c2ccc([N+](=O)[O-])cc2)cc1 the results were Gal4-VP16 FLuc 5.62µM*, RORg inh 5.62µM*, TRPV1 PAM 2.6, uPA generation 3.4% and TRPV1 agonist 0.5.
`NC(=S)N/N=C/c1ccc2c(c1)OCCO2` gave Gal4-VP16 FLuc inconclusive, RORg inh 11.2µM*, TRPV1 PAM -7.6 and TRPV1 agonist 5.8.
For S=C1Cc2ccccc2C(c2ccc(Cl)cc2)N1 (stereo unspecified) the results were Gal4-VP16 FLuc 5.62µM*, RORg inh 6.31µM*, TRPV1 PAM 2.1, uPA generation 2.1% and TRPV1 agonist 13.0.
For COC(=O)C1(Cc2ccccc2)C2c3cc(C(=O)N4CCCC4)n(Cc4ccc(OC(F)(F)F)cc4)c3CC2CN1C(=O)c1ccccc1 (stereo unspecified) the results were Gal4-VP16 FLuc 2.4% and RORg inh 25.8%.
CC1CCCN(C(=O)C2CCN(S(=O)(=O)c3ccccc3)CC2)C1 (stereo unspecified) was read as uPA generation -0.6%.
`CCOc1ccc(CCNC(=O)COC(=O)c2ccc(Br)o2)cc1OCC` gave TRPV1 PAM -15.7, uPA generation -4.3% and TRPV1 agonist -3.6.
Cc1ccc(CNC(=O)Nc2ccc(Cl)cc2)cc1 was read as Gal4-VP16 FLuc 3.7%, RORg inh 33.4%, TRPV1 PAM -16.8, uPA generation -6.1% and TRPV1 agonist 27.5.
Screening Oc1cc2c(cc1O)C1c3ccc(O)c(O)c3OCC1(O)C2 (stereo unspecified) returned Gal4-VP16 FLuc 12.6µM*!, RORg inh inconclusive, TRPV1 PAM -9.8, uPA generation -17.9% and TRPV1 agonist -2.3.
COc1ccc(C(C)NC(=S)NCc2ccc(F)cc2)cc1 (stereo unspecified) was read as Gal4-VP16 FLuc 1µM*, RORg inh 5.62µM*, TRPV1 PAM -13.1, uPA generation -3.4% and TRPV1 agonist inconclusive.
COc1ccc(-c2cn(-c3ccc(Cl)cc3)c3[n+]2CCCCC3)cc1 was read as Gal4-VP16 FLuc inconclusive, RORg inh 9.1%, TRPV1 PAM -34.0, uPA generation -7.2% and TRPV1 agonist -0.2.
For O=C(NC(=S)Nc1ccccc1N1CCOCC1)c1cccc([N+](=O)[O-])c1 the results were Gal4-VP16 FLuc 3.98µM*, RORg inh 1.58µM*, TRPV1 PAM -11.0, uPA generation 1.9% and TRPV1 agonist 28.7.
Screening COC(=O)c1ccc(/C=C/c2ccc3cccc(OC(C)=O)c3n2)cc1 returned Gal4-VP16 FLuc 3.55µM*, RORg inh 5.62µM*, TRPV1 PAM -18.1, uPA generation -0.6% and TRPV1 agonist 3.0.
Screening CC(=O)O[C@@H]1[C@@H](O)CN[C@@H]1Cc1ccccc1 returned Gal4-VP16 FLuc 0.282µM* and RORg inh 0.501µM*.
For Cc1ccc(NC(=O)CN(C)C(=O)c2ccc(Cl)nc2)cc1 the results were Gal4-VP16 FLuc -3.1%, RORg inh -16.4%, TRPV1 PAM -1.8, uPA generation -1.0% and TRPV1 agonist -0.5.
Screening CC(C)c1ccc(NC(=S)NCc2ccc3c(c2)OCO3)cc1 returned Gal4-VP16 FLuc inconclusive, RORg inh 12.6µM*, TRPV1 PAM -9.4, uPA generation 1.6% and TRPV1 agonist inconclusive.
Screening COc1ccc(N=CC2=C(O)c3ccccc3C2=O)c(OC)c1 returned Gal4-VP16 FLuc 3.98µM*, RORg inh 3.98µM*, TRPV1 PAM 3.8, uPA generation -12.2% and TRPV1 agonist -3.8.
CCN(CC)C(=O)Cn1c(=O)n(CC(=O)N2CCCCC2)c(=O)c2sccc21 was read as Gal4-VP16 FLuc -3.9%, RORg inh -0.5%, TRPV1 PAM 4.9, uPA generation -13.3% and TRPV1 agonist 2.7.
